Laboratory results as given in PubChem BioAssay (EPA / NIEHS).
Records with an inconclusive call do not appear. Calls of active or inactive are those of the source. The calls were made as follows: active = hit-call score of the fitted dose curve at least 0.9, where 1 is the maximum; inactive = score below 0.9.

read-out: Cytochrome P450 2C9 (Homo sapiens) (UniProt P11712); test: CLD_CYP2C9_48hr: CellzDirect (CLD) Gene Expression Assay for xenobiotic metabolism (CYP2C9) at 48 hours (AID 2283701)
Method: CLD_48hr is a cell-based, multiplexed-readout assay that uses hepatocyte, a human liver primary cell, with measurements taken at 48 hours after chemical dosing in a 96-well plate.CLD_CYP2C9_48hr is one of 16 assay component(s) measured or calculated from the CLD_48hr assay. It is designed to make measurements of mRNA induction, a form of inducible reporter, as detected with chemiluminescence signals by Quantitative Nuclease Protection Assay (qNPA) technology.Data from the assay component CLD_CYP2C9_48hr was analyzed at the endpoint, CLD_CYP2C9_48hr, in the positive analysis fitting direction relative to DMSO as the negative control and baseline of activity. Using a type of inducible reporter, gain-of-signal activity can be used to understand changes in the reporter gene as they relate to the gene CYP2C9. Furthermore, this assay endpoint can be referred to as a primary readout. To generalize the intended target to other relatable targets, this assay endpoint is annotated to the cyp intended target family, where subfamily is xenobiotic metabolism.
Human hepatocyte cultures were treated daily for two consecutive days with fresh dosing solutions containing appropriate concentrations of the 320 ToxCast chemicals (chemical identities were blinded to CellzDirect and other ToxCast collaborators), vehicle control (0.2% DMSO), and positive control inducers as summarized in Table 1. Due to the large number of treatment groups and chemicals examined, the ToxCast chemicals were divided into two groups (spanning two independent cultures of hepatocytes from separate donor preparations (Hu778: ToxCast plates 1 and 2; Hu776: ToxCast plates 3 and 4). Each preparation of human hepatocyte cultures was treated with respective vehicle control, medium only control, set of six positive controls/reference chemicals for the five hepatic receptor pathways, and a subset of eight of the ToxCast chemicals (indoxacarb, pyrithiobac-sodium, norflurazon, cyhalofop-butyl, methomyl, thiram, acetochlor, and propiconazole). These replicate data, coupled with internal replicates designed within the blinded ToxCast chemical library, provided additional data to evaluate interindividual differences between hepatocyte preparations and their potential impact on chemical profiles.Cell morphology and integrity were evaluated using phase-contrast microscopy as an indicator of hepatocyte cell health (Tyson & Green, 1987). Cultures for each treatment group (i.e., media, vehicle [0.2% DMSO], positive control inducers [multiple concentrations], and the ToxCast chemicals [multiple concentrations]) were observed and cell morphology was assessed relative to vehicle control cultures at each harvest time point (0, 6, 24, or 48 h). […] Images were evaluated at the conclusion of the study to assess changes in cell integrity and account for the effects of chemical exposure on uncharacteristic changes in concentration-dependent gene expression profiles. The results from these determinations of apparent cytotoxicity were annotated (yes/no) alongside the corresponding qNPA data for reference.At the conclusion of each treatment period, hepatocyte cultures (96-well) were washed with 1 volume of HBSS, lysed by addition of 25 ul ArrayPlate lysis buffer (HTG, Tucson, AZ), and 70 ul/well of Denaturation Oil, denatured by incubation at 95C for 10 min, and frozen at approximately -70C until analysis by nuclease protection assay (qNPA) (Roberts et al., 2007). For qNPA analysis, cell lysates were thawed at 50C for approximately 30 min, qNPA probes were added, and samples were incubated at 95C for 10 min to begin the detection process by denaturing the target RNA, dissociating the duplexes and secondary structure hybridization. At the conclusion of the hybridization period, S1 nuclease reagent was added to each sample to digest all nonprotected nucleotides at 50C for 60-90 min. […]

| Compound | outcome |
| --- | --- |
| CC(C)OC(=O)Nc1cccc(Cl)c1 | inactive |
| COP(=S)(OC)Oc1ccc([N+](=O)[O-])cc1 | inactive |
| COC(=O)c1ccccc1S(=O)(=O)NC(=O)N(C)c1nc(C)nc(OC)n1 | inactive |
| O=[N+]([O-])c1c(Cl)c(Cl)c(Cl)c(Cl)c1Cl | inactive |
| CCC(C)(C)C(=O)OC1=C(c2ccc(Cl)cc2Cl)C(=O)OC12CCCCC2 | inactive |
| CC1(C)C(C=C(Cl)Cl)C1C(=O)OC(C#N)c1ccc(F)c(Oc2ccccc2)c1 (stereo unspecified) | inactive |
| CCc1ccc(C(=O)NN(C(=O)c2cc(C)cc(C)c2)C(C)(C)C)cc1 | inactive |
| CCOc1nc(NC)nc(NC(=O)NS(=O)(=O)c2ccccc2C(=O)OC)n1 | inactive |
| Cc1[nH]c(=O)n(C(C)(C)C)c(=O)c1Cl | inactive |
| O=C(O)CCCOc1ccc(Cl)cc1Cl | inactive |
| CNC(=O)Oc1ccccc1OC(C)C | inactive |
| COC(=O)c1ccccc1CS(=O)(=O)NC(=O)Nc1nc(OC)cc(OC)n1 | inactive |
| ClC1C(Cl)C(Cl)C(Cl)C(Cl)C1Cl (stereo unspecified) | inactive |
| COc1cc(OC)nc(NC(=O)NS(=O)(=O)c2cc(NC=O)ccc2C(=O)N(C)C)n1 | inactive |
| C#CCN1C(=O)COc2cc(F)c(N3C(=O)C4=C(CCCC4)C3=O)cc21 | inactive |
| CC(C)(C)C(O)C(Oc1ccc(Cl)cc1)n1cncn1 (stereo unspecified) | inactive |
| CC(C)(C)C(O)/C(=C\c1ccc(Cl)cc1Cl)n1cncn1 (stereo unspecified) | inactive |
| Clc1ccccc1-c1nnc(-c2ccccc2Cl)nn1 | inactive |
| N#CN | inactive |
| CCC(C)(NC(=O)c1cc(Cl)c(C)c(Cl)c1)C(=O)CCl (stereo unspecified) | inactive |
| Cc1cc(C)nc(NC(=O)NS(=O)(=O)c2ccccc2C(=O)OC2COC2)n1 | inactive |
| COP(=O)(OC)OC=C(Cl)Cl | inactive |
| C[C@H]1[C@H](c2ccc(Cl)cc2)SC(=O)N1C(=O)NC1CCCCC1 | inactive |
| CCOC1Oc2ccc(OS(C)(=O)=O)cc2C1(C)C (stereo unspecified) | inactive |
| CN1CSC(=S)N(C)C1 | inactive |
| CCCN(CCC)c1c([N+](=O)[O-])cc(C(F)(F)F)cc1[N+](=O)[O-] | inactive |
